Only some compounds are listed: those with a hit (about 6.8% of all), similar ones and a draw of the others.
T cruzi growth-1 – blocks T. cruzi growth in NIH3T3 culture | T. cruzi beta-gal in NIH3T3, GalScreen luminescence, 90 h | inhibition, % at 8.34 µM | actives 5.9% (n = 77,000);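 active = mean inhibition above about 93%, with at least 55% of replicates each passing it, limit read from the data, passing the limit was not always enough; inconclusive = only one of those two conditions holds; inactive = neither condition holds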
C diff HTS – C. difficile growth inhibition; growth activity, negative = inhibition, % at 16 µg/mL (by protocol); actives 0.25% (n = 86,000); Clostridium difficile clinical isolate growth, OD600, 24 h; active compounds read low;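 active = mean growth activity at or below -80% and every replicate also at or below -80%; inconclusive = mean at or below -80% but some replicate above -80%; inactive = mean growth activity above -80%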
Pf Dd2 inh – inhibitors of Plasmodium falciparum Dd2 growth; P. falciparum Dd2 growth, SYBR Green, 72 h; active compounds read low; activity change, % at 10 µM; actives 2.3% (n = 94,000); in the data active = activity change below about -80%; inconclusive = no clear call, values can overlap the other calls
T cruzi growth-2 – Trypanosoma cruzi proliferation inhibition; shares compounds with T cruzi growth-1; actives 72% (n = 5,600); T. cruzi beta-gal in NIH3T3, GalScreen luminescence, 90 h; inhibition, % at 8.35 µM;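 active = mean replicate inhibition above about 95% and at least 55% of replicates individually reaching it, limit read from the data; inconclusive = only one of the two criteria is met; inactive = neither criterion is met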
T cruzi growth-3 – Trypanosoma cruzi proliferation inhibition | shares compounds with T cruzi growth-1 | T. cruzi beta-gal in NIH3T3, GalScreen luminescence, 90 h | inhibition, % at 2.09 µM | actives 21% (n = 5,600);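 active = mean inhibition above about 95%, with at least 55% of replicates also reaching it, limit read from the data; inconclusive = meets just one of the two conditions; inactive = meets neither condition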
NIH3T3 tox – kills mouse NIH/3T3 fibroblasts; shares compounds with T cruzi growth-1; NIH/3T3 viability, CellTiter-Glo ATP luminescence, 90 h; cytotoxicity (signal decrease), % at 8.35 µM; actives 14% (n = 5,600);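 active = mean signal decrease across replicates above about 35% based on untreated-well scatter, with enough replicates individually passing, limit read from the data; inconclusive = no rule stated though some were filed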
3T3 cytotox 2 – cytotoxicity in mouse NIH/3T3 fibroblasts | shares compounds with T cruzi growth-1 | NIH/3T3 viability, CellTiter-Glo ATP luminescence, 90 h | inhibition, % at 24.9 µM | actives 56% (n = 5,600);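 active = mean loss of cell viability signal at or above a set limit, and enough replicates individually reaching it; inconclusive = meets only the mean limit or only the replicate share; inactive = meets neither condition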
A number is an active result; - = inactive; ? = inconclusive; . = no result shown; + = active, no number.

SMILES	T cruzi growth-1	C diff HTS	Pf Dd2 inh	T cruzi growth-2	T cruzi growth-3	NIH3T3 tox	3T3 cytotox 2
C[C@H](CO)N1C[C@H](C)[C@H](CN(C)Cc2ccc(F)cc2)Oc2ncc(C#Cc3ccccc3)cc2C1=O	?	.	-	102.8	-	-	101.1
CCC(=O)N1[C@H](CO)[C@H](c2ccc(-c3ccc(F)cc3)cc2)[C@@H]1CN(C)C(C)=O	-	-	-	.	.	.	.
COc1ccc(S(=O)(=O)N(C)C[C@@H]2Oc3ccc(NC(=O)CCN4CCOCC4)cc3C(=O)N([C@@H](C)CO)C[C@H]2C)cc1	-	.	-	.	.	.	.
CC(C)CC#Cc1cnc2c(c1)C(=O)N([C@H](C)CO)C[C@H](C)[C@@H](CN(C)Cc1ccc(F)cc1)O2	-	-	-	.	.	.	.
C[C@@H]1CN([C@@H](C)CO)C(=O)Cc2cc(NC(=O)C3CC3)ccc2O[C@@H]1CN(C)CC1CC1	-	-	-	.	.	.	.
O=C(c1cccc(F)c1)N1CCCCN2[C@H](CO)[C@H](c3ccc(/C=C/c4ccccc4)cc3)[C@H]2C1	111	-	-	102	-	91	104
C[C@@H]1CN([C@@H](C)CO)C(=O)c2cc(-c3ccccc3)cnc2O[C@H]1CN(C)C(=O)C1CCOCC1	-	-	-	.	.	.	.
CCC(=O)N1CC2(C1)CN(Cc1ccc(OC)cc1)[C@H](CO)c1[nH]c3cc(OC)ccc3c12	.	-	-	.	.	.	.
C[C@@H]1CN([C@H](C)CO)C(=O)c2cccc(NC(=O)CCCCCC(=O)Nc3ccccc3N)c2O[C@H]1CN(C)Cc1ccc(-c2ccccc2)cc1	?	-	-91.5	-	-	-	-
C[C@@H]1CCCCO[C@H](CN(C)Cc2ccccc2)[C@@H](C)CN([C@@H](C)CO)C(=O)c2cc(NS(=O)(=O)c3cn(C)cn3)ccc2O1	-	.	-	.	.	.	.
COc1ccc(S(=O)(=O)Nc2ccc3c(c2)C(=O)N([C@@H](C)CO)C[C@H](C)[C@H](CN(C)Cc2ccc(-c4ccccc4)cc2)O3)cc1	?	-	-	103.5	-	-	88.0
CC(C)CC#Cc1ccc2c(c1)O[C@H](CN(C)C(=O)C1CCC1)[C@@H](C)CN([C@@H](C)CO)S2(=O)=O	106.0	-	-	106.7	-	-	103.9
CO[C@@H]1CN(C)C(=O)c2ccc(NC(=O)NC(C)C)cc2OC[C@H](C)N(Cc2ccccn2)C[C@@H]1C	-	.	-	.	.	.	.
C[C@H]1CN([C@@H](C)CO)C(=O)Cc2cc(NC(=O)CCC(F)(F)F)ccc2O[C@H]1CN(C)Cc1ccc(Cl)c(Cl)c1	-	-	-	.	.	.	.
CCCC#Cc1ccc2c(c1)O[C@H](CN(C)Cc1ccccn1)[C@@H](C)CN([C@H](C)CO)S2(=O)=O	103.9	-	.	107.5	-	40.5	68.5
CO[C@H](CN(C)C(=O)C1CC1)[C@@H](C)CN(C(=O)Nc1ccc(C(F)(F)F)cc1)[C@@H](C)CO	-	.	-	.	.	.	.
O=C(Nc1ccc2c(c1)[C@@H]1C[C@@H](CC(=O)N3CCCCC3)O[C@@H](CO)[C@@H]1O2)c1ccc2c(c1)OCO2	-	-	-	.	.	.	.
COc1cccc(NC(=O)N(C)C[C@H]2Oc3ncc(C#Cc4ccccc4)cc3C(=O)N([C@@H](C)CO)C[C@@H]2C)c1	123	-	-	112	110	-	-
C[C@@H]1CN([C@@H](C)CO)C(=O)c2cc(NC(=O)Nc3ccc(C(F)(F)F)cc3)ccc2O[C@@H](C)CCCCO[C@H]1CN(C)Cc1ccc2c(c1)OCO2	?	-92	-	100	112	-	105
Cc1noc(C)c1NC(=O)N(C)C[C@@H]1Oc2ccc(NS(=O)(=O)c3c(C)noc3C)cc2CC(=O)N([C@H](C)CO)C[C@@H]1C	-	-	-	.	.	.	.
CC(C)CC#Cc1cnc2c(c1)C(=O)N([C@H](C)CO)C[C@@H](C)[C@@H](CN(C)S(C)(=O)=O)O2	-	-	-	.	.	.	.
COc1ccc(S(=O)(=O)N(C)C[C@H]2OCCCC[C@H](C)Oc3ccc(NS(=O)(=O)c4ccccc4)cc3C(=O)N([C@H](C)CO)C[C@H]2C)cc1	-	-	.	.	.	.	.
O=C(C1CCCC1)N1CCCCN2[C@H](CO)[C@H](c3ccc(C#CC4(O)CCCC4)cc3)[C@@H]2C1	103	-	-	99	-	-	-
COc1ccccc1C#Cc1ccc([C@@H]2[C@H](C#N)N(C(=O)C3CCC3)[C@H]2CO)cc1	?	-	-	102.9	111.2	-	28.2
C[C@H]1CN([C@@H](C)CO)C(=O)c2cccc(NC(=O)c3cnccn3)c2O[C@@H]1CN(C)Cc1ccc(C(=O)Nc2ccccc2N)cc1	101.8	-	-93.7	110.8	-	-	?
SMILES	T cruzi growth-1	C diff HTS	Pf Dd2 inh	T cruzi growth-2	T cruzi growth-3	NIH3T3 tox	3T3 cytotox 2
O=C(C[C@H]1C=C[C@@H](NS(=O)(=O)c2ccc(F)cc2)[C@@H](CO)O1)NCCN1CCCCC1	-	-	-	.	.	.	.
COc1ccc(NC(=O)Nc2ccc3c(c2)C(=O)N([C@H](C)CO)C[C@H](C)[C@H](CN(C)S(=O)(=O)c2ccc(F)cc2)OCCCC[C@H](C)O3)cc1	?	-	-	103	-	-	-
C[C@H](CO)N1C[C@H](C)[C@@H](CN(C)Cc2ccccc2)Oc2cc(/C=C/c3ccccc3)ccc2S1(=O)=O	-	-	-	.	.	.	.
C[C@@H]1CCCCO[C@H](CN(C)Cc2ccc(C(=O)Nc3ccccc3N)cc2)[C@@H](C)CN([C@H](C)CO)C(=O)c2cc(NS(=O)(=O)c3cn(C)cn3)ccc2O1	-	-	-	.	.	.	.
C[C@@H]1CN([C@H](C)CO)S(=O)(=O)c2ccc(Br)cc2O[C@@H]1CN(C)Cc1ccccc1	-	-	-	.	.	.	.
O=C(C1CCC1)N1[C@@H](CO)[C@@H](c2ccccc2)C12CN(Cc1ccccc1)C2	.	-	-	.	.	.	.
O=C(C[C@H]1C=C[C@@H](NC(=O)CN2CCOCC2)[C@H](CO)O1)NCCc1ccccc1	-	-	-	.	.	.	.
C[C@@H]1CN([C@H](C)CO)C(=O)c2cc(NS(=O)(=O)c3ccc(F)cc3)ccc2O[C@@H]1CN(C)Cc1ccc(-c2ccccc2)cc1	-	-	-	.	.	.	.
COc1ccc(S(=O)(=O)Nc2cccc3c2O[C@@H](CN(C)Cc2ccc(C(=O)Nc4ccccc4N)cc2)[C@@H](C)CN([C@@H](C)CO)C3=O)cc1	?	-	-	-	-	-	37.1
O=S(=O)(c1ccc(F)cc1)N1CCCCN2[C@@H](CO)[C@@H](c3ccc(-c4ccccc4F)cc3)[C@@H]2C1	-	-	-	.	.	.	.
C[C@@H]1CN([C@@H](C)CO)C(=O)c2cccc(NC(=O)Nc3ccc4c(c3)OCO4)c2O[C@@H]1CN(C)C(=O)Nc1cccc2ccccc12	-	-	-	.	.	.	.
C[C@@H]1CN([C@H](C)CO)S(=O)(=O)c2ccc(-c3ccccc3)cc2O[C@H]1CN(C)S(=O)(=O)c1ccccc1F	112	-	-	?	-	64	37
CCCC#Cc1ccc2c(c1)O[C@H](CN(C)C(=O)c1ccccc1)[C@@H](C)CN([C@@H](C)CO)S2(=O)=O	112	-	-	104	-	-	35
